Measurements: ChEMBL document CHEMBL3988442, “University of Dundee, Small-Polar-MMV Screening Library” (2021)

biological target: T1, Methionyl-tRNA synthetase, putative (Leishmania donovani (strain BPK282A1)) (UniProt E9BF75); assay: Leishmania donovani Methionine tRNA synthetase (LdMetRS):v7. Dose response assay; format: functional; design: conc 80 nM, time 150 minutes; conditions: MAX_EFFECT 5.420560748
T1 sequence (whole entry): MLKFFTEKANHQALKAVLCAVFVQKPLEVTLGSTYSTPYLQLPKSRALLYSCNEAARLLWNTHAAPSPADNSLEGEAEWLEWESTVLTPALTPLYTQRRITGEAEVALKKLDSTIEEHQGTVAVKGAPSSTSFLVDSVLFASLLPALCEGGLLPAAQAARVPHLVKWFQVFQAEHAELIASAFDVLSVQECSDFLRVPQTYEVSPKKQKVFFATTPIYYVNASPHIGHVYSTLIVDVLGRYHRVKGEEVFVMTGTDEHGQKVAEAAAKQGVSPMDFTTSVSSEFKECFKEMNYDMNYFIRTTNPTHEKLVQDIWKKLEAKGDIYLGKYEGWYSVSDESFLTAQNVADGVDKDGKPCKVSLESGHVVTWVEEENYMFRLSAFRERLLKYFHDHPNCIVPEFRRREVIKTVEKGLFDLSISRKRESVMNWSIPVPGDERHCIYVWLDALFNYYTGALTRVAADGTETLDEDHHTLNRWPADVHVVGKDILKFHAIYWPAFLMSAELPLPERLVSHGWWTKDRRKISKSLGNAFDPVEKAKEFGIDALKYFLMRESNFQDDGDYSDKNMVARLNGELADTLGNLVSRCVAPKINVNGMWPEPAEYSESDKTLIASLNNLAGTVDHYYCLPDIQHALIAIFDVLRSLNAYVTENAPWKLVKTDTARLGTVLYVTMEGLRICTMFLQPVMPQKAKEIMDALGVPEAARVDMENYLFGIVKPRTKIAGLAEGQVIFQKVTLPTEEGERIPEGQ

PXC50, < 4:
COc1ccccc1NC(=O)Nc1cc(C(N)=O)ccc1OC
COc1ccccc1NC(=O)Nc1nn(C)c2ccccc12
OCCNc1nccc(Nc2ccc(F)c(F)c2)n1
